Test results reported in paper PMC9911399, “Two distinct binding modes provide the RNA-binding protein RbFox with extraordinary sequence specificity”.
Changes are numbered by the printed parent chain; changes in the protein carry UniProt numbers. The full ranking holds about 16,000 sequences; the median of “ka relative to ugcaugu” is about 0.0091, and the highest 2% start at about 0.032. Only a selection was taken, and the highest values are over-represented in it overall.

B1: AGUAAAU (DNA:RNA)
RNA: GGGAGACCGGAAUUCAGAUUGUCCAGUAAAUUUAAAUCCCGUCGUAGCCACCA
DNA 1: CAATCTGAATTCCGGTCTCCC
DNA 2: TGGTGGCTACGACGGGATT
B2: GCAUUGG (DNA:RNA)
RNA: GGGAGACCGGAAUUCAGAUUGUCCGCAUUGGUUAAAUCCCGUCGUAGCCACCA
DNA 1: CAATCTGAATTCCGGTCTCCC
DNA 2: TGGTGGCTACGACGGGATT
B3: GCCAUGG (DNA:RNA)
RNA: B2 RNA with A27C, U28A
DNA 1: CAATCTGAATTCCGGTCTCCC
DNA 2: TGGTGGCTACGACGGGATT
B4: CGCAUGG (DNA:RNA)
RNA: B2 RNA with G25C, C26G, A27C, U28A
DNA 1: CAATCTGAATTCCGGTCTCCC
DNA 2: TGGTGGCTACGACGGGATT
B5: CUUGGUG (DNA:RNA)
RNA: B1 RNA with A25C, G26U, A28G, A29G, A30U, U31G
DNA 1: CAATCTGAATTCCGGTCTCCC
DNA 2: TGGTGGCTACGACGGGATT
B6: AGGGUAG (DNA:RNA)
RNA: B1 RNA with U27G, A28G, A29U, U31G
DNA 1: CAATCTGAATTCCGGTCTCCC
DNA 2: TGGTGGCTACGACGGGATT
B7: GGGGCUG (DNA:RNA)
RNA: B2 RNA with C26G, A27G, U28G, U29C, G30U
DNA 1: CAATCTGAATTCCGGTCTCCC
DNA 2: TGGTGGCTACGACGGGATT
B8: GGGGCUC (DNA:RNA)
RNA: B1 RNA with A25G, U27G, A28G, A29C, A30U, U31C
DNA 1: CAATCTGAATTCCGGTCTCCC
DNA 2: TGGTGGCTACGACGGGATT
B9: CGGGCUG (DNA:RNA)
RNA: B1 RNA with A25C, U27G, A28G, A29C, A30U, U31G
DNA 1: CAATCTGAATTCCGGTCTCCC
DNA 2: TGGTGGCTACGACGGGATT
B10: ACCGGGC (DNA:RNA)
RNA: B2 RNA with G25A, A27C, U28G, U29G, G31C
DNA 1: CAATCTGAATTCCGGTCTCCC
DNA 2: TGGTGGCTACGACGGGATT
B11: CGGGCUC (DNA:RNA)
RNA: B1 RNA with A25C, U27G, A28G, A29C, A30U, U31C
DNA 1: CAATCTGAATTCCGGTCTCCC
DNA 2: TGGTGGCTACGACGGGATT
B12: CCCGGGC (DNA:RNA)
RNA: B2 RNA with G25C, A27C, U28G, U29G, G31C
DNA 1: CAATCTGAATTCCGGTCTCCC
DNA 2: TGGTGGCTACGACGGGATT
B13: GGGCUCU (DNA:RNA)
RNA: B1 RNA with A25G, U27G, A28C, A29U, A30C
DNA 1: CAATCTGAATTCCGGTCTCCC
DNA 2: TGGTGGCTACGACGGGATT
B14: CGGGGGC (DNA:RNA)
RNA: B1 RNA with A25C, U27G, A28G, A29G, A30G, U31C
DNA 1: CAATCTGAATTCCGGTCTCCC
DNA 2: TGGTGGCTACGACGGGATT
B15: GGGCUGU (DNA:RNA)
RNA: B2 RNA with C26G, A27G, U28C, G31U
DNA 1: CAATCTGAATTCCGGTCTCCC
DNA 2: TGGTGGCTACGACGGGATT
B16: UUUCUAU (DNA:RNA)
RNA: B1 RNA with A25U, G26U, A28C, A29U
DNA 1: CAATCTGAATTCCGGTCTCCC
DNA 2: TGGTGGCTACGACGGGATT
B17: UGCAUCU (DNA:RNA)
RNA: B1 RNA with A25U, U27C, A29U, A30C
DNA 1: CAATCTGAATTCCGGTCTCCC
DNA 2: TGGTGGCTACGACGGGATT
B18: AUCCGAU (DNA:RNA)
RNA: B1 RNA with G26U, U27C, A28C, A29G
DNA 1: CAATCTGAATTCCGGTCTCCC
DNA 2: TGGTGGCTACGACGGGATT
B19: ACAACUC (DNA:RNA)
RNA: B1 RNA with G26C, U27A, A29C, A30U, U31C
DNA 1: CAATCTGAATTCCGGTCTCCC
DNA 2: TGGTGGCTACGACGGGATT
B20: GCCAUCC (DNA:RNA)
RNA: B2 RNA with A27C, U28A, G30C, G31C
DNA 1: CAATCTGAATTCCGGTCTCCC
DNA 2: TGGTGGCTACGACGGGATT

The binders below were run against T1, RBFOX1 RRM (Homo sapiens, UniProt Q9NWB1 109-208) (assay: EMSA; HiTS-Eq, 1 nM pool, 10 min; buffer printed only for the single-RNA assays: 10 mM Tris pH 7.5, 150 mM NaCl, 3.4 mM EDTA, 0.001% NP-40, 30 C). Conditions: tags: His6 N-terminal (pET28a); label: 5' 32P.
T1 sequence: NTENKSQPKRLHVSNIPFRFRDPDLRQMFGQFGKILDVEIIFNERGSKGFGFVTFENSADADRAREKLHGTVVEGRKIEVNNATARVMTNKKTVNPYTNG
How it was run: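 Purified RbFox RRM (wild type or mutant) was equilibrated for 10 min in 50 µL with 1 nM of a 5′-radiolabelled pool of RNA with 7 randomized nucleotides, its flanks annealed to DNA oligonucleotides, across increasing protein concentrations. Free RNA was separated by 8% native PAGE, excised, reverse-transcribed, PCR-barcoded and sequenced on an Illumina HiSeq 2500. Relative association constants came from read-count changes of each variant against the control reaction, normalised to the cognate motif.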
In the case of B1, the binding signal is reported as 0.00281 KA relative to UGCAUGU.
For B2, the binding signal was 0.0185 KA relative to UGCAUGU.
B3 was tested, and the binding signal was 0.0159 KA relative to UGCAUGU.
In the case of B4, the binding signal is reported as 0.582 KA relative to UGCAUGU.
In the case of B5, the binding signal is reported as 0.0206 KA relative to UGCAUGU.
In the case of B6, the binding signal is reported as 0.0176 KA relative to UGCAUGU.
With B7 the binding signal was 0.0461 KA relative to UGCAUGU.
In the case of B8, the binding signal is reported as 0.0466 KA relative to UGCAUGU.
B9 was tested, and the binding signal was 0.0324 KA relative to UGCAUGU.
In the case of B10, the binding signal is reported as 0.0122 KA relative to UGCAUGU.
With B11 the binding signal was 0.0209 KA relative to UGCAUGU.
With B12 the binding signal was 0.00898 KA relative to UGCAUGU.
With B13 the binding signal was 0.0214 KA relative to UGCAUGU.
In the case of B14, the binding signal is reported as 0.0168 KA relative to UGCAUGU.
B15 was tested, and the binding signal was 0.0234 KA relative to UGCAUGU.
B16 was tested, and the binding signal was 0.00863 KA relative to UGCAUGU.
With B17 the binding signal was 0.0208 KA relative to UGCAUGU.
For B18, the binding signal was 0.00393 KA relative to UGCAUGU.
For B19, the binding signal was 0.00147 KA relative to UGCAUGU.
For B20, the binding signal was 0.00701 KA relative to UGCAUGU.
